Screening data (PubChem)
HP1b chromo inh – HTS for Inhibitors of HP1-beta Chromodomain Interactions with Methylated Histone Tails; Chromobox protein homolog 1 (Homo sapiens), P83916; AlphaScreen HP1-beta / biotin-H3K9me3 peptide binding; Potency, µM (top dose mostly 114 µM), actives largely listed as inhibitors; 390,000 compounds, 0.56% hits; also: nearly all actives have a fitted effect of over 70% in size
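HP1-beta protein (50 nM final) preincubated 30 min at room temperature with biotinylated H3(1-18)K9me3 peptide (50 nM) in PBS pH 7.4, 0.01% Tween-20, then compound added for 30 min. AlphaScreen streptavidin donor/nickel chelate acceptor beads (10 ug/mL final), 30 min dark, luminescence read.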
Sfp PPTase inh – qHTS Assay for Inhibitors of Bacillus subtilis Sfp phosphopantetheinyl transferase (PPTase) | 4'-phosphopantetheinyl transferase ffp (Bacillus subtilis), Q9F4F7 | Biochemical Sfp PPTase activity, qHTS | Potency, µM, usual class: inhibitors | 310,000 compounds, 3.5% hits;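 also: the enzyme is Sfp with the accession as filed and its product quenches rhodamine fluorescence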
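Compounds were incubated with enzyme (final 15 nM) for 15 min at room temperature before substrate addition started the reaction. Fluorescence at 525 nm excitation, 598 nm emission was recorded immediately and after 30 minutes.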
JMJD2A Tudor inh – qHTS Assay for Inhibitors of JMJD2A-Tudor Domain; Lysine-specific demethylase 4A (Homo sapiens), O75164; AlphaScreen JMJD2A-Tudor / H3K4me3 peptide binding; Potency, µM (highest dose often 114 µM), hits mostly inhibitors; 390,000 compounds, 4.4% hits; also: nearly all actives have a fitted effect of over 50% in size
G9a block – qHTS Assay for Inhibitors of Histone Lysine Methyltransferase G9a | 350,000 compounds, 8.8% hits | G9a H3K9 monomethylation, AlphaScreen, 2 h | Histone-lysine N-methyltransferase EHMT2 (Homo sapiens), Q96KQ7 | Potency, µM (highest dose often 102 µM), hits mostly inhibitors; also: nearly all actives have a fitted effect of over 75% in size
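Enzyme 20 nM + cpd, 15 min RT; add b-H3K9 pep 500 nM / SAM 20 uM; 2 h RT; anti-H3K9me1 Ab 0.5 ug/mL + SA donor / anti-rabbit acceptor beads 20 ug/mL each, 10 min; AlphaScreen read.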
BAZ2B inh – qHTS Assay for Inhibitors of BAZ2B; Potency, µM (highest dose often 114 µM), most hits filed as inhibitors; 360,000 compounds, 4.4% hits; AlphaScreen BAZ2B-H3K14Ac peptide displacement; Bromodomain adjacent to zinc finger domain protein 2B (Homo sapiens), Q9UIF8; also: nearly all actives have a fitted effect of over 60% in size
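BAZ2B (50 nM) with biotin-H3(5-23)K14Ac peptide (50 nM) in PBS pH 7.4, 0.01% Tween-20, preformed 30 min, then compound 30 min at room temperature; top concentration 110uM. AlphaScreen streptavidin donor/nickel chelate acceptor beads (10 ug/mL final), 20 min dark, signal read.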
L3MBTL1 inh – qHTS Assay for the Inhibitors of L3MBTL1. Lethal(3)malignant brain tumor-like protein 1 (Homo sapiens), Q9Y468. AlphaScreen L3MBTL1–H3K9me1 peptide binding. Potency, µM (highest dose often 57.1 µM), actives largely listed as inhibitors. 230,000 compounds, 0.66% hits. AID 485360, 2010; also: nearly all actives have a fitted effect of over 60% in size
Target sequence (Q9Y468 whole entry, looked up): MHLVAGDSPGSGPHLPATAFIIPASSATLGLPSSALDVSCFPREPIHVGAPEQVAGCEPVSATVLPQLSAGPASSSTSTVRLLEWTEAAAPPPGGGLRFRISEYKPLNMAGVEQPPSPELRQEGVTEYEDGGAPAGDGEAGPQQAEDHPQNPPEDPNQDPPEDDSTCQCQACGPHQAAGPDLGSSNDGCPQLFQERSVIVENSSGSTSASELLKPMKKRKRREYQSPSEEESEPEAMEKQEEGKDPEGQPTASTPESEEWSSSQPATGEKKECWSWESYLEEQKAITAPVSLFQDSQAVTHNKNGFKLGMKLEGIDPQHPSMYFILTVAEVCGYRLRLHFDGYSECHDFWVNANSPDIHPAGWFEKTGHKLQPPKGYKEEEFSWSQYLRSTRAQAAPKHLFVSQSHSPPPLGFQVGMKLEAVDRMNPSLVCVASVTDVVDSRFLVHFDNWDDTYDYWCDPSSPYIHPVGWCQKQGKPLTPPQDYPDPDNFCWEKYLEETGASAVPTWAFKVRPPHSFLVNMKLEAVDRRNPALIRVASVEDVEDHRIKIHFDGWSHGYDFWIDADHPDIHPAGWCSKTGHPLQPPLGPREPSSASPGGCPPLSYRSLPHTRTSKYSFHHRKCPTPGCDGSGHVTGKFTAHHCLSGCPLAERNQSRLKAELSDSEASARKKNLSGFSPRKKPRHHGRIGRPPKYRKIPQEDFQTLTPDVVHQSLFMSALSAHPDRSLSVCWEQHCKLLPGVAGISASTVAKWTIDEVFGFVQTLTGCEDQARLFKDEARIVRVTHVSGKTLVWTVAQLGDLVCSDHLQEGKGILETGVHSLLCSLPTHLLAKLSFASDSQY
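L3MBTL1 (50 nM) pre-complexed 30 min with biotinylated H3(1-15)K9me1 peptide (75 nM), then compounds added for 30 min at room temperature; AlphaScreen streptavidin donor/nickel chelate acceptor beads (10 ug/mL final) read after 30 min dark incubation.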
Numbers stand for hits; – = inactive; ? = inconclusive; · = not tested or not shown; ! = a repeat was not active; [ ] = remark or other dose. In the library only some 12% were active in any assay of this set; here they are far more common. Calls follow the shape of the dose curve; as a rule, active = well fitted curve in the direction sought with a large enough effect; inconclusive = small, poorly fitted or top-dose-only effect, or another doubt; inactive = no such curve, though single readings can be large; an effect the other way counts as inactive or inconclusive.

SMILES | HP1b chromo inh | Sfp PPTase inh | JMJD2A Tudor inh | G9a block | BAZ2B inh | L3MBTL1 inh
Cc1cccc(N=Nc2c(C)nn(-c3ccccc3)c2N)c1C | ? | – | 25.1µM | 10µM | 17.8µM | ?
Cc1ccc(Nc2nnc(C(C)(C)C)c(=O)n2N)cc1 | – | – | – | – | – | –
CCOc1ccc(S(=O)(=O)N2CCCCC2)cc1NC(=O)Cc1cccs1 | – | · | – | 16µM | – | –
CCOC(=O)c1ccc(NC(=O)c2cc3c([nH]c2=O)CC(c2ccccc2)CC3=O)cc1 (configuration not stated) | – | · | – | –[12.7 µM] | – | ·
CC(=O)c1cc(-c2ccccc2)n(CC(=O)N2CCCC2)c1C | – | – | – | ? | 56.2µM | ·
CN(C)CCCC1(c2ccc(F)cc2)OCc2cc(C#N)ccc21 (configuration not stated) | – | – | – | 70.8µM! | – | –
N#Cc1c(=O)c2nc(NCc3ccccc3)ncc2n2ccccc12 | – | – | 50µM | –[12.7 µM] | ? | ·
CC(=O)Oc1ccc(-c2ccc(C(=O)NCCc3ccc(S(N)(=O)=O)cc3)cc2)cc1 | – | – | – | 70.8µM | – | ·
CCCCOc1cccc(C2C(C(=O)c3cccs3)=C(O)C(=O)N2Cc2cccnc2)c1 (configuration not stated) | – | – | – | ? | – | –
COc1ccc(CNc2ccnc(-c3ccccc3C(F)(F)F)n2)c(OC)c1 | · | – | · | · | · | ·
S=c1[nH]nc(-c2ccc3ccccc3n2)n1-c1ccccc1 | – | – | ? | 1.6µM | – | –
COc1ccc(-n2c(=O)c3c4c(sc3n(CC(=O)C(C)(C)C)c2=O)CCCC4)c(OC)c1 | – | · | – | ? | – | ·
Cc1cc(C)cc(-n2ccn(CC(=O)c3ccc(F)cc3)c(=O)c2=O)c1 | – | · | – | – | – | ·
Cc1ccc(-n2c(-c3cccnc3)n[nH]c2=S)c(C)c1 | – | – | 5.01µM | 1.58µM | – | ·
COc1ccc(CNCC(=O)Nc2cccc(S(N)(=O)=O)c2)cc1 | – | ? | 0.71µM | – | 56µM | –
O=C(CCC(=O)Nc1ccccc1)N/N=C/c1ccco1 | – | – | – | – | – | –
CCOC(=O)C1C(c2cc(OC)c(OC)c(OC)c2)NC(=S)NC1(O)C(F)(F)F (configuration not stated) | – | 79µM | – | ? | – | –
CCCn1c(CCC(=O)Nc2ccc(C)c(Cl)c2)nc2cccnc21 | – | · | – | – | – | ·
N#Cc1nc(COc2ccc(Cl)cc2)oc1N1CCCCCC1 | – | – | ? | ? | 11µM | ?
CCCS(=O)(=O)c1c(S(=O)(=O)CCC)c2c(C)cccn2c1C(=O)OC | – | 79µM | ? | 32µM | – | –
COC(=O)c1ccc(C2/C(=C(/O)c3ccc4c(c3)CC(C)O4)C(=O)C(=O)N2Cc2cccnc2)cc1 (configuration not stated) | – | – | ? | 70.8µM | – | ·
CC(=O)Nc1ccc(Nc2ccccc2)cc1 | – | – | – | · | – | –
CCCn1c(SC2C(=O)CC(C)(C)CC2=O)nc2c1c(=O)n(C)c(=O)n2C | – | – | – | 56µM | ? | –
Cc1cc(=O)[nH]c2nnc(SCc3ccc(F)cc3)n12 | – | · | – | – | – | ·
Cc1ccc2nc(NNC(=O)c3ccc4c(c3)OCCO4)sc2c1 | – | ? | ? | 11µM | ? | –
SMILES | HP1b chromo inh | Sfp PPTase inh | JMJD2A Tudor inh | G9a block | BAZ2B inh | L3MBTL1 inh
Nc1[nH][nH]c(=O)c1N=Nc1cccc(Cl)c1 | – | – | ? | ? | ? | –
COc1cc(SSc2cc(OC)cc([N+](=O)[O-])c2N)c(N)c([N+](=O)[O-])c1 | ? | 2.51µM | 1.41µM | 0.447µM | 8.91µM | ·
O=C(Oc1ccccc1)N1CCC2(CC1)CN(c1ccncc1)C2 | · | – | · | –[12.7 µM] | · | ·
CCOc1ccc(NC(=O)CSc2nnc(CNC(=O)C34CC5CC(CC(C5)C3)C4)n2CC)cc1 | – | · | – | – | – | ·
COc1ccc(N2C(=O)CN=C2Nc2nc(C)cc(C)n2)cc1OC | – | – | 79µM | – | ? | ·
CCOC(=O)C(C)Sc1nc(-c2ccccc2Cl)cc(-c2ccccc2)c1C#N (configuration not stated) | – | · | – | – | – | ·
Cc1ccc(S(=O)(=O)N/N=C/c2cccc(OC3CSC3)c2)cc1 | – | – | – | 8.9µM | – | –
CCOC(=O)C1CCCN(C(=O)c2[nH]c3ccccc3c2Sc2ccc(Cl)cc2)C1 (configuration not stated) | – | · | – | 8.91µM | ? | ·
COc1ccc(N2CCN(C(=O)CCn3cnc4onc(-c5ccc(F)cc5)c4c3=O)CC2)cc1 | – | · | ? | 14µM | ? | ·
COCCn1c(=O)c(-c2cccs2)nc2cnc(N3CCNCC3)nc21 | · | – | · | –[0.501 µM] | · | ·
CCC(C)OC(=O)/C(C#N)=C\c1ccc(-c2cccc(C(F)(F)F)c2)o1 (configuration not stated) | – | · | – | – | – | ·
Cc1cc(C)cc(-n2c(SCC(=O)Nc3ccccc3F)nc3c(oc4ccccc43)c2=O)c1 | – | · | – | – | ? | ·
CC[C@@H]1/C=C(\C)C[C@H](C)C[C@H](OC)[C@H]2O[C@@](O)(C(=O)C(=O)N3CCCC[C@H]3C(=O)O[C@H](/C(C)=C/[C@@H]3CC[C@@H](O)[C@H](OC)C3)[C@H](C)[C@@H](O)CC1=O)[C@H](C)C[C@@H]2OC | · | – | · | ? | · | ·
OCc1c[nH]c(=S)n1CCOc1cccc(C(F)(F)F)c1 | – | ? | 22µM | ? | – | ·
Cc1cc(-n2c(C)cc(C(=O)CSc3nncn3C(C)C)c2C)no1 | – | · | – | 56µM | – | –
COC(=O)c1ccc(NC(=O)c2cc(S(=O)(=O)N3CCOCC3)cn2C)cc1 | – | · | – | – | – | ·
CC(C)OC(=O)Nc1ccc2c(c1)N(C(=O)N1CCN(C)CC1)c1ccccc1CC2 | 44.7µM | – | 0.891µM | ? | 39.8µM | –
CCOC(=O)c1c(-c2ccccc2)csc1NC(=O)/C(C#N)=C\c1ccc(O)c(OC)c1 | ? | · | 28.2µM | · | · | ·
CC(C)CCNC(=S)Nc1ccccn1 | – | – | – | 1µM | – | –
Cc1ccc(Nc2nc(N)nc(CN3CCN(C(=O)c4ccco4)CC3)n2)cc1Cl | – | – | ? | 50µM | – | –
CCCN(CC(=O)Nc1cccc(S(N)(=O)=O)c1)CC(=O)Nc1ccc(F)c(F)c1F | – | – | – | – | – | –
O=C(/C=C/c1ccccc1)N/C(=C/c1ccccc1)C(=O)Nc1ccc(C(=O)O)cc1 | – | – | 50µM | – | – | –
O=C(O)COc1ccc(Br)cc1/C=C1/SC(=O)N(CC(=O)N2CCCC2)C1=O | – | – | ? | –[2.33 µM] | – | ·
